Assay outcomes from PubChem.
APOBEC3G inh – blocks human APOBEC3G single-stranded DNA deamination | Q9HC16 | recombinant A3G, ssDNA deamination FAM/TAMRA fluorescence | inhibition, % at 20 µM | 330,000 tested, 0.28% active | AID 493012;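 active = inhibition of at least 40% at 20 µM, with no more than 30% in the related APOBEC3A deaminase screen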;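 note: plate controls were DMSO wells with A3G for no effect and wells lacking A3G enzyme for full effect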
Target sequence (Q9HC16 whole entry, looked up): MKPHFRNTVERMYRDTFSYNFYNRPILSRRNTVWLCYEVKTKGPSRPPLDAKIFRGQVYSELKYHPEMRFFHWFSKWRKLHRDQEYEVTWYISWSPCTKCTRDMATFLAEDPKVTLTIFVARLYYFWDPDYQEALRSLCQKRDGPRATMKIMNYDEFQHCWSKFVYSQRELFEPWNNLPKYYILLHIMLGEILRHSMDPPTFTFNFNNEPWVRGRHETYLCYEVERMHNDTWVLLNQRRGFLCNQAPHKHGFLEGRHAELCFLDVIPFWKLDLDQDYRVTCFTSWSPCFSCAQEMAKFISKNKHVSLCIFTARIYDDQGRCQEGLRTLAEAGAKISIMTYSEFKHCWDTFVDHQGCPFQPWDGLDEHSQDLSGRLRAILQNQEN
sPLA2-III inh – Blocks human group III sPLA2 activity; QFRET BODIPY PC-A2 liposome hydrolysis, fluorescence; Q9NZ20; 370,000 tested, 0.56% active; inhibition, % at 12.2 µM;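 active = inhibition above mean plus 3 SD of compounds lying within the high and low control bounds, cut at about 19% in these data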;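 note: 0% = median of test compound wells and 100% = no enzyme DMSO wells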
APOBEC3A inh – blocks human APOBEC3A ssDNA deamination. P31941. recombinant A3A, FAM/TAMRA ssDNA deamination fluorescence. inhibition, % at 20 µM. 330,000 tested, 0.41% active. AID 493011;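 active = at least 40% inhibition at 20 µM here, with at most 30% in a related deaminase screen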;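 note: plate controls were A3A with DMSO for no effect and wells lacking A3A enzyme for full effect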
Target sequence (P31941 whole entry, looked up): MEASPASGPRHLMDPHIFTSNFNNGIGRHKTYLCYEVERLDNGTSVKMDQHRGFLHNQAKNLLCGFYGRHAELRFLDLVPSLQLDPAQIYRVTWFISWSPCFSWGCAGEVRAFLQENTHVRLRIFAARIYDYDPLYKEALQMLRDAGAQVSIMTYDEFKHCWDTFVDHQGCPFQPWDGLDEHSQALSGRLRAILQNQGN
CTSL1 counter – counter-screen for PFM18AAP inhibitors: inhibitors of F. hepatica cathepsin L1; AID 1906; inhibition, % at 5.96 µM; 300,000 tested, 0.49% active; recombinant F. hepatica cathepsin L1, Z-Leu-Arg-MCA fluorescence;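 active = inhibition above the mean of all tested compounds plus 3 SD, set per screening campaign, cut at about 17% in these data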;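 note: 0% = plate median of test compound wells and 100% = 1 µM Z-Phe-Ala-diazomethylketone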
NALP1 inh – inhibitors of NALP1 inflammasome in yeast; inhibition, % at 10 µM; S. cerevisiae NALP1/ASC/caspase-1 growth, X-gal OD620, 72 h; AID 2071; 280,000 tested, 0.61% active; in the data active = inhibition mostly above about 24%, no sharp cut-off; inactive = mostly below about 32%
The depositor's hits bear a star; · = not tested or not shown. Sampled rows, rich in hits. Any-hit rate of the full collection: about 2%.

SMILES	APOBEC3G inh	sPLA2-III inh	APOBEC3A inh	CTSL1 counter	NALP1 inh
CC(C)CCOC(=O)/C(=C/c1ccco1)NC(=O)/C=C/c1ccccc1	-6.7	-7.8	-5.7	22.2*	4.4
N#CC1=C(N)C(C#N)(C#N)C2(C(=O)Nc3ccccc32)C2CCCC=C12 (stereo not given)	-7.2	-11.3	-3.2	20.1*	12.1
O=C(CCS(=O)(=O)c1ccccc1)N(CCCN1CCOCC1)c1nc2ccccc2s1	2.5	-1.1	-0.9	46.6*	·
COC(=O)[C@]12C[C@H](CC(=O)N3CCOCC3)C(=O)N(Cc3ccco3)C1=C[C@H](COCc1ccccc1)O[C@@H]2C	·	-0.7	·	·	·
CCOc1ccccc1NC(=S)NC1CC2CCC1C2 (stereo not given)	-4.7	·	-8.1	-5.0	-5.3
Cc1ccc(S(=O)(=O)N(CCC#N)CCN2CCCC2)cc1	-7.1	-4.1	-5.2	78.1*	5.9
Cc1cccc(NC(=O)C23CCC(C)(C(=O)O2)C3(C)C)c1 (stereo not given)	-3.3	4.5	-1.5	-1.7	-4.2
Cc1ccc(NC(=O)CN(C)C(=O)C(C)OC(=O)CNC(=O)c2ccc(Cl)c([N+](=O)[O-])c2)cc1 (stereo not given)	-6.7	-0.8	-0.8	28.4*	·
O=C(OCc1cn(Cc2c(F)cccc2F)nn1)N1CCCC1	·	0.6	·	·	·
COc1ccc2c(c1)CO[C@H]([C@H](O)COC(C)=O)[C@H]2/C=C/c1ccccc1	·	-5.6	·	·	·
Cc1ccc(-n2c(C)cc(/C=C3\NC(=O)NC3=O)c2C)c(C)c1	2.8	-10.0	1.7	17.4*	20.6
CCOC(=O)C1CCN(C(C(=O)NC2CCCC2)c2ccc(C)cc2)CC1 (stereo not given)	-7.5	8.9	-4.0	-3.9	36.5*
Cc1cc(C)c2[nH]c(=O)c(C(c3nnnn3C(C)(C)C)N(Cc3ccco3)CC3CCCO3)cc2c1 (stereo not given)	-3.3	-2.1	0.6	0.9	38.0*
C=CCN(CC=C)C(=S)NC(=O)c1ccc(-c2ccccc2)cc1	-1.6	2.1	5.1	4.7	38.9*
O=C1NCC(c2ccccc2)C1C(=O)N/N=C/c1ccc(Cl)s1 (stereo not given)	-8.3	-5.6	-1.5	3.1	36.8*
COc1cccc(-c2nnc3sc(C4CCCCC4)nn23)c1	0.7	-1.9	1.0	0.1	36.8*
CC(C)=CCC1=C(OCC(=O)O)C(=O)c2ccccc2C1=O	7.4	4.0	1.8	44.9*	-1.4
O=C(CSc1nnc(-c2cccs2)n1Cc1ccco1)Nc1ccc(OCc2ccccc2)cc1	·	-14.9	·	·	·
Cn1c(CCC(=O)Nc2ccc(S(C)(=O)=O)cc2)nc2cc(S(=O)(=O)N3CCOCC3)ccc21	·	-5.8	·	·	·
CCc1ccc(S(=O)(=O)/N=C2\C=C(Nc3ccc(C(=O)O)cc3)C(=O)c3ccccc32)cc1	6.3	-0.2	6.1	79.1*	-10.3
CC(C)(C)NC(=O)[C@H](c1cccnc1)N(C(=O)c1ccco1)c1ccc(C(C)(C)C)cc1	·	2.7	·	·	·
Cc1ccc(CN2CCSc3sccc3C2=O)cc1	-3.5	-3.3	1.2	-1.6	25.6*
CCC1(c2ccccc2)NC(=O)N(CC(=O)Nc2ccc(S(=O)(=O)N3CC(C)CC(C)C3)cc2)C1=O (stereo not given)	-4.4	-31.4	1.6	0.7	·
CC(C)C[C@H](NC(=O)c1ccccn1)C(=O)N1CCC[C@H]1C(=O)NCc1ccccc1	·	-1.8	·	·	·
CCOC(=O)N1CCN(C(=O)N2CCOCC2)CC1	-5.0	8.9	-3.9	-7.9	-2.9
SMILES	APOBEC3G inh	sPLA2-III inh	APOBEC3A inh	CTSL1 counter	NALP1 inh
COC(=O)[C@]12C[C@H](CC(=O)NCC3CCCCC3)C(=O)N(Cc3ccco3)C1=C[C@H](COCc1ccccc1)O[C@@H]2C	·	2.7	·	·	·
CCc1cccc2c(C(=O)CCl)c[nH]c12	-1.0	18.8	2.3	35.1*	25.7
COc1ccc(Cn2c(=O)c3cccnc3n(Cc3ccc([N+](=O)[O-])cc3)c2=O)cc1	-3.2	10.2	-2.5	-3.5	32.4*
COc1ccc(NC(=O)NNC(=O)CCn2nc(C)c([N+](=O)[O-])c2C)cc1OC	·	1.5	·	·	·
CC(C)(C)c1ccc(S(=O)(=O)N2CCCC2C(=O)N2CCN(c3ccccc3)CC2)cc1 (stereo not given)	·	-0.9	·	·	·
CN(CC(=O)Nc1ccc(F)cc1)C(=O)COC(=O)CNC(=O)c1ccc(Cl)cc1Cl	-9.0	-1.1	-0.5	21.2*	·
COc1ccc(CNC2CCC23CCC(c2ccccc2)CC3)cc1OC (stereo not given)	·	-1.6	·	·	·
COc1ccc2c(c1)-c1c(ssc1=S)C(C)(C)N2S(=O)(=O)c1ccc(C)cc1	-8.5	13.1	-3.1	0.7	28.8
CC(C)(C)OC(=O)N[C@@H](Cc1ccccc1)c1nnc(S(=O)(=O)Cc2ccccc2)o1	-5.8	-12.2	-2.2	24.8*	-5.2
CCc1ccc(N=CC2=C(O)CC(c3ccco3)CC2=O)cc1 (stereo not given)	2.6	3.7	0.5	17.0*	37.6*
Clc1ccc(OCCOCCN2CCc3ccccc3C2)c(Cl)c1	-2.1	8.6	-0.1	-2.4	55.7*
Cc1ccc(C)c(NC(=S)NNC(=O)c2sccc2C)c1	-4.6	14.0	5.9	0.2	·
COc1ccc(C(=O)NCC(=O)OCC(=O)c2ccc3c(c2)OCCO3)cc1	-5.5	0.4	-1.7	-18.4	35.8*
O=c1c2cc3cccnc3nc2ncn1CCc1c[nH]c2ccccc12	·	-7.4	·	·	·
O=C(NC1CCCC1)C(c1ccc(Cl)cc1)N(Cc1ccc(F)cc1)C(=O)CCl (stereo not given)	-1.6	·	-0.4	36.3*	22.8
[N-]=[N+]=CC(=O)C(Cc1ccccc1)N1C(=O)c2ccccc2C1=O (stereo not given)	-2.8	-5.7	-4.6	25.7*	6.9
CCOC(=O)Cc1csc(NC(=O)Cc2ccc(Br)cc2)n1	-8.3	1.1	-3.1	0.1	35.4*
COc1ccc(C(=O)N2CCC(Oc3cccnc3)CC2)c(OC)c1	·	-0.4	·	·	·
COc1ccc(C(=O)N(C)Cc2ccc(C)o2)cc1OC1CCN(C(C)C)CC1	0.9	-4.2	-1.1	-2.2	-1.1
CN(C)C(CNC(=O)c1ccc([N+](=O)[O-])cc1Cl)c1ccco1 (stereo not given)	-3.5	0.7	-0.1	18.6*	18.3
Cc1c(CBr)[n+](=O)c2c(n1[O-])C(Br)CCC2Br (stereo not given)	10.9	-5.7	2.1	5.2	41.5*
CC(C)Oc1ccc(-c2csc(N3CCC(C(N)=O)CC3)n2)cc1	·	12.1	·	·	·
N#CC1=C(N)C(C#N)(C#N)[C@H](c2ccncc2)[C@H]2CN(C(=O)OCc3ccccc3)CC=C12	-0.9	-4.1	0.1	18.8*	6.8
O=C(CN1CCN(Cc2cccc3ccccc23)CC1)NCCc1ccccc1	-6.1	-4.9	-1.0	-0.7	26.6*
